# Assay results published in PubChem BioAssay AID1117359 (Southern Research Institute, 2015).
# About 460 (31%) of roughly 1,500 compounds were called active.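 How the source made its calls: active means viability at or below 80% at any tested concentration, marking the compound as toxic; inactive means the rest.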 Only a sample is shown. Measured potencies and affinities stand elsewhere.
# Assay: viability loss in THP-1 monocytes – THP-1 cells, cytotoxicity control for Vif-APOBEC3G degradation inhibitor project, dose response (AID 1117359)
# Conditions: THP-1 viability, CellTiter-Glo luminescence, 72 h; series mostly up to 40 µM
row,SMILES,outcome
1,COc1ccc(CC(=O)Oc2ccc(F)c(F)c2)cc1S(=O)(=O)N1CCOCC1,inactive
2,O=C(NCc1ccc(F)cc1)C1CCC(CNc2c(N3CCCCC3)c(=O)c2=O)CC1 (stereo not given),inactive
3,Cc1ccc(C)c(OCCC(=O)Nc2ccccc2C(=O)NC2CC2)c1,inactive
4,CCC(CC)NC(=O)Nc1ccc(F)cc1F,inactive
5,CS(=O)(=O)N(C(=O)NC(=O)NC1CCS(=O)(=O)C1)C1CCCCC1 (stereo not given),inactive
6,O=C(CNS(=O)(=O)c1ccc2ccccc2c1)Nc1ccc(F)c(F)c1F,inactive
7,CC(C)(C)NC(=O)CSc1nnc(-c2ccccn2)n1Cc1ccccc1,inactive
8,COc1ccc(OC)c(NC(=O)COC(=O)c2ccc(OC)c(S(=O)(=O)N3CCOCC3)c2)c1,inactive
9,COc1ccc(NC(=O)c2ccc(S(=O)(=O)N3CCOCC3)o2)cc1,inactive
10,CC(=O)Nc1ccc2c(c1)Cc1cc(N3C(=O)C=CC3=O)ccc1-2,inactive
11,NC(=O)C1CCCN(CC(=O)Nc2ccccc2C(=O)NC2CC2)C1 (stereo not given),inactive
12,COC(=O)Cc1cc(=O)n(-c2nc3ccccc3[nH]2)[nH]1,inactive
13,CC(=O)OCCCNc1cc(Sc2nc3ccccc3s2)c2nonc2c1[N+](=O)[O-],inactive
14,CCCC(NCC(=O)Nc1ccccc1C(=O)NC1CC1)c1ccccc1 (stereo not given),inactive
15,Cc1ccc(-n2nc(C)c3c(C)c(CCC(=O)O)c(C)nc32)cc1,inactive
16,CCN(CC)CCCNC(=O)CSc1nc(-c2cccs2)cc(C(F)(F)F)n1,inactive
17,COCCn1c(N)c(N(Cc2ccccc2)C(=O)C2CCCCC2)c(=O)[nH]c1=O,inactive
18,O=C(O)c1ccc(NS(=O)(=O)c2cccc(C(=O)Nc3ccc([N+](=O)[O-])cc3)c2)cc1,inactive
19,O=C(CSCc1ccc(Br)cc1)NC1CC1,inactive
20,CC(c1ccccc1)N(C)CC(=O)NC(=O)NCCC1=CCCCC1 (stereo not given),inactive
21,COC(=O)c1ccc(NC(=O)COc2cccc(-n3cnnn3)c2)cc1,inactive
22,CCOC(=O)C/C(C)=N\Nc1ccc([N+](=O)[O-])cc1[N+](=O)[O-],inactive
23,CCOC(=O)c1csc(N)c1-c1ccc([N+](=O)[O-])cc1,inactive
24,CCOc1ccccc1NC(=O)CCS(=O)(=O)c1ccc(Br)cc1,inactive
25,CC(=O)N1CCN(c2nc(-c3ccco3)c3c(c2C#N)CC(C)(C)SC3)CC1,inactive
26,CC1CCCN(Cc2c(O)ccc3c2O/C(=C\c2ccco2)C3=O)C1 (stereo not given),inactive
27,COc1cccc(-c2nc(-c3cccs3)no2)c1,inactive
28,COc1ccc(C(C)=O)cc1CN1C(=O)NC2(CCCC2)C1=O,inactive

row,SMILES,outcome
1,O=C(O)C1Nc2c(Cl)cc(Cl)cc2C2C=CCC12 (stereo not given),inactive
2,Cc1ncc(CO)c(/C=N/NC(=O)c2cc(O)c(O)c(O)c2)c1O,inactive
3,COc1ccc(C(=O)N/N=C/c2cccnc2)cc1,inactive
4,CCOC(=O)c1nn(-c2ccc(Cl)cc2Cl)c(=N)c(C#N)c1C,inactive
5,CSc1ncccc1C(=O)NCc1nnc2ccccn12,inactive
6,COC(=O)C1=C(C)NC(=O)NC1c1ccc2c(c1)OCO2 (stereo not given),inactive
7,Cc1cc(C)n2nc(SC(C)C(=O)N3CCCC3)nc2n1 (stereo not given),inactive
8,O=C(COC(=O)c1ccccc1Br)Nc1nnc(-c2ccccc2)o1,inactive
9,O=C(Nc1ccc(F)cc1F)c1noc2c1CCC2,inactive
10,CCOc1cccc(=O)c2c(C)n(C)c(C)c12,inactive
11,CCOC(=O)Cn1nc(-c2ccccc2)c2cnc3ccc(C)cc3c21,inactive
12,COc1ccc(/C=C/C(=O)NC(=S)Nc2ccccn2)cc1,inactive
13,C[C@@H]1CCCCO[C@H](CN(C)C(=O)c2ccccc2)[C@@H](C)CN([C@H](C)CO)C(=O)c2cc(NC(=O)NC3CCCCC3)ccc2O1,inactive
14,COc1cccc(/C=N/n2c(-c3cc(C)[nH]n3)n[nH]c2=S)c1,inactive
15,CS(=O)(=O)N1CCCCC1CCN1CCCCC1 (stereo not given),inactive
16,CCOC(=O)COn1c(=O)c(-c2ccc(Cl)cc2)[n+]([O-])c2ccccc21,inactive
17,CCOC(=O)c1cccc2c(=O)c(C(=O)c3ccc(Cl)cc3)c(C(=O)OC)[nH]c12,inactive
18,CNC(=O)C(=O)N/N=C/c1cccnc1,inactive
19,COc1cccc(CN2CCSCC2)c1,inactive
20,CCNC(=S)Nc1cccc(S(=O)(=O)NC2=NCCC2)c1,inactive
21,CC(=O)NCCn1c(SCC(=O)Nc2ccc(C)cc2)nc2ccccc2c1=O,inactive
22,CCC(NC(=O)Nc1ccc(O)cc1)(C(F)(F)F)C(F)(F)F,inactive
23,CC(=O)N1CCN(c2ccc(NCc3ccc(F)cc3)cc2)CC1,inactive
24,O=C1/C(=C/c2ccco2)SC(=S)N1c1cccnc1,inactive
25,O=S(=O)(O)c1cc(O)c2c(O)c(N=Nc3cc(Cl)ccc3O)c(S(=O)(=O)O)cc2c1,inactive
26,Cc1ccccc1OCCC(=O)Nc1ccccc1C(=O)NC1CC1,inactive
27,CC(=O)Nc1ccc(OCC(=O)N2CCc3ccccc3C2)cc1,inactive
